Compound activity from PubChem BioAssay.
IL-1B inflam inh: qHTS for Inhibitors of Inflammasome Signaling: IL-1-beta AlphaLISA Primary Screen | THP-1 LPS/ATP IL-1B secretion, AlphaLISA, 16 h; stronger effect = lower value | 360,000 tested, 4.7% active | AID 743279, 2014 | activity change, % at 57.5 µM; in the data active = activity change below about -50%; inconclusive = mostly about -30% to -49%
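THP-1 cells pretreated 1 hr with compounds (up to 57.5 uM final), then stimulated with LPS (250 ng/mL final) plus ATP (1.25 mM final); secreted IL-1B measured by AlphaLISA after 16 hr, decreased signal indicating inhibition.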
TDP1 cell noCPT: qHTS for Inhibitors of human tyrosyl-DNA phosphodiesterase 1 (TDP1): qHTS in cells in absence of CPT. DT40 Tdp1-/- hTDP1 cells, no CPT, ATP luminescence, 48 h. Potency, µM (doses to about 46.2 µM), without a hit: at the top dose activity change, negative = growth inhibition, actives largely listed as inhibitors. 420,000 tested, 15% active. AID 686978, 2013; note: potency is the fitted concentration of half-maximal effect; nearly all actives have a fitted effect of over 55% in size
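Compound effects on proliferation are scored in DT40 Tdp1-/-;hTDP1 cells in the absence of CPT. ATP levels (CellTiter-Glo luminescence) are recorded after a ≥48 hr, 37 °C incubation.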
TDP1 cell CPT: qHTS for Inhibitors of human tyrosyl-DNA phosphodiesterase 1 (TDP1): qHTS in cells in presence of CPT; chicken DT40 Tdp1-/-;hTDP1 cells + 20 nM CPT, ATP luminescence, 48 h; 420,000 tested, 12% active; AID 686979, 2013; Potency, µM (series often up to 46.2 µM), for inactives: at the top dose activity change, negative = growth inhibition, actives largely listed as inhibitors; note: potency is the fitted concentration of half-maximal effect; nearly all actives have a fitted effect of over 55% in size
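Cell growth measured by CellTiter-Glo luminescence after a minimum 48 h, 37 C compound exposure with 20 nM CPT in Tdp1-knockout DT40 cells stably expressing hTDP1, seeded 400/well; qHTS titration format.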
HT1080-NT tox: qHTS for induction of synthetic lethality in tumor cells producing 2HG: qHTS for the HT-1080-NT fibrosarcoma cell line | HT-1080-NT fibrosarcoma viability, CellTiter-Glo ATP luminescence, 48 h | Potency, µM (doses to about 46.1 µM), inactives show at the highest dose activity, negative = less viability, usual class: cytotoxic | 360,000 tested, 1.6% active;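 note: NT is the 2HG producing partner of a matched IDH1 knockdown line; potency is the fitted concentration of half-maximal effect; 0% = DMSO-treated cells and -100% = media-only wells without cells; nearly all actives have a fitted effect of over 55% in size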
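Luminescent CellTiter-Glo readout after 48 hours of compound exposure at 37 degrees C defined viability of HT-1080-NT cells. Activity was normalized to DMSO wells and cell-free media wells; concentration-response curves were fitted and assigned curve classes.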
12-LOX inh: Primary qHTS assay for inhibitors of human arachidonate 12S-lipoxygenase (ALOX12): Round 2. Polyunsaturated fatty acid lipoxygenase ALOX12 (Homo sapiens), P18054. purified 12hLO, xylenol orange hydroperoxide absorbance. Potency, µM (series often up to 108 µM), for inactives: top-dose activity change, negative = inhibition, usual class: inhibitors. 580,000 tested, 1.1% active. AID 1671190, 2021; note: potency is the fitted concentration of half-maximal effect
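Hydroperoxide product was detected by ferrous iron/xylenol orange as the 573 to 405 nm absorbance ratio. Arachidonic acid at 40 uM (final) was turned over for 30 min at room temperature by 150 nM human 12hLO, pH 7.0 Hepes buffer, after 15 min compound preincubation.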
HT1080 IDH1KD tx: qHTS for induction of synthetic lethality in tumor cells producing 2HG: qHTS for the HT-1080-IDH1KD cell line; 360,000 tested, 2% active; Potency, µM (top dose mostly 46.1 µM), without a hit: at the top dose activity, negative = toxicity, hits mostly cytotoxic; HT-1080 IDH1 knockdown viability, ATP luminescence, 48 h;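 note: potency is the fitted concentration of half-maximal effect; 0% = DMSO wells and -100% = cell-free medium wells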
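Luminescent ATP read-out (CellTiter-Glo, 10 min at room temperature) after 48 h compound exposure at 37 °C gave viability of IDH1-knockdown HT-1080 cells. Activity was normalised to DMSO and cell-free wells, then fitted as concentration-response curves.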
* hit, by the source's call; ? = inconclusive; nt = not tested or not shown. The sample as a whole holds a higher share of hits than the screen did. Unless noted, calls come from the whole dose curve; as a rule, active = well fitted curve in the direction sought with a large enough effect; inconclusive = small, poorly fitted or top-dose-only effect, or another doubt; inactive = no such curve, though single readings can be large; an effect the other way counts as inactive or inconclusive. Unless noted, % is set by controls: 0 for no effect and ±100 for the full control effect.

SMILES	IL-1B inflam inh	TDP1 cell noCPT	TDP1 cell CPT	HT1080-NT tox	12-LOX inh	HT1080 IDH1KD tx
COc1ccc(-c2onc(C)c2C)cc1S(=O)(=O)N(C)Cc1ccccc1	nt	23µM*	21µM*	nt	-4%	nt
CCOc1cc(C2NC(=O)NC2=O)ccc1O (configuration not stated)	-3	-8%	2%	21%	-22%	12%
C/C(CC(=O)Nc1ccc(Cl)c(C(F)(F)F)c1)=N\NC(=O)c1cnccn1	-72*	-27%	?	?	12%	?
Cc1cc(C(=O)COC(=O)c2ccc(N)c([N+](=O)[O-])c2)c(C)n1-c1ccc2c(c1)OCO2	0	5.8µM*	9.2µM*	-17%	-16%	?
Cc1cc(C)n(CCC(=O)N/N=C/c2ccc(O)cc2)n1	-4	-12%	-14%	0%	2%	5%
CC(C)c1nc2sc3ccccc3c(=O)c2c(=O)n1Cc1ccccc1	61	15µM*	16µM*	1%	22%	-2%
COCCN(Cc1nc2ccccc2c(=O)[nH]1)C(=O)c1cccc(S(=O)(=O)N2CCCC2)c1	31	-4%	?	6%	5%	-4%
C=CCn1c(=O)[nH]c2cc(C(=O)N3CCN(c4ccc(C(C)=O)cc4)CC3)ccc2c1=O	-7	16µM*	21µM*	-30%	-1%	?
CCOc1cc(CNCC2CCCO2)ccc1OCc1ccccc1 (configuration not stated)	nt	nt	nt	nt	7%	nt
CCn1cnc2c1c(=O)n(CC(=O)N(C)CC(=O)N1CCOCC1)c(=O)n2Cc1ccccc1	nt	nt	nt	nt	16%	nt
C=CCN(CC=C)C(=S)NC(=O)/C=C/c1ccccc1	20	23µM*	?	10%	23%	14%
CN1CCN(/C=N/c2c(C#N)cnn2C)CC1	-6	-7%	-1%	9%	-1%	14%
COc1cccc(CNC(=O)Cn2ccc3cc(S(=O)(=O)N4CCC(C)CC4)ccc32)c1	-16	?	?	0%	-28%	1%
CCCCNC(=O)C[C@@H]1C[C@@]2(C(=O)OC)CC(C)(C)CC=C2N(CCc2ccc(OC)c(OC)c2)C1=O	?	?	?	1%	-43%	4%
CCc1ccccc1Nc1nn2c(=O)c3ccc(C(=O)NCc4ccccn4)cc3nc2s1	-14	12µM*	?	0.26µM*	-19%	0.029µM*
CCOc1ccccc1NC(c1nnc(-c2ccccc2)o1)c1ccc(F)cc1Cl (configuration not stated)	nt	21µM*	?	nt	3%	nt
COC[C@@H]1CN(C(=O)c2ccccc2OC)C[C@H]1c1nc(C2CC2)no1	nt	nt	nt	nt	-1%	nt
Cc1[nH]c(I)c(C)c1C=O	nt	nt	nt	nt	14µM*	nt
CCN(CC)CCN(C(=O)c1ccc(C(=O)c2ccccc2)cc1)c1nc2cc3c(cc2s1)OCO3	-55*	?	?	-12%	10%	-6%
CCOC(=O)C1=C(C)Nc2sc(C(=O)c3ccc(F)cc3)c(N)c2C1c1ccc(C(=O)OC)cc1 (configuration not stated)	-10	12µM*	18µM*	-3%	-20%	-15%
COC(=O)CN1C(=O)C(O)(CC(=O)c2ccc(Cl)cc2)c2ccccc21 (configuration not stated)	17	?	?	?	13%	1%
CN1CCN(C2=C(NS(=O)(=O)c3cccs3)C(=O)c3ccccc3C2=O)CC1	69	21µM*	16µM*	?	-13%	?
O=S(=O)(c1ccc(Cl)c(Cl)c1)N1CCN(c2ccc(Nc3ccccc3)nn2)CC1	nt	nt	nt	nt	1%	nt
O=c1oc2ccccc2c(N2CCN(c3cccc(C(F)(F)F)c3)CC2)c1CN1CCCC1	nt	nt	nt	nt	41%	nt
CC(C)Oc1ccc(CNC(=O)c2ccc(NC(=O)c3nsc4ccccc34)cc2)cc1	nt	18µM*	21µM*	nt	2%	nt
